Laboratory results: article PMC7862700, “An all-to-all approach to the identification of sequence-specific readers for epigenetic DNA modifications on cytosine”

Tests used:
Experiment in all cases: DAPPL (digital affinity profiling via proximity ligation, sequencing); 10 mM Tris-HCl pH 7.5, 50 mM NaCl, 1 mM DTT, 4% glycerol, room temperature, 30 min; GST-TFs on glutathione beads, 16-mer random dsDNA library, 0.1% formaldehyde crosslink after washing; high values mean tight binding
Conditions in all cases: protein: recombinant; tags: N-terminal GST; dsDNA, one strand shown
[1] = target: T1, FLI1 (Homo sapiens, UniProt Q01543 1-452)
T1 sequence: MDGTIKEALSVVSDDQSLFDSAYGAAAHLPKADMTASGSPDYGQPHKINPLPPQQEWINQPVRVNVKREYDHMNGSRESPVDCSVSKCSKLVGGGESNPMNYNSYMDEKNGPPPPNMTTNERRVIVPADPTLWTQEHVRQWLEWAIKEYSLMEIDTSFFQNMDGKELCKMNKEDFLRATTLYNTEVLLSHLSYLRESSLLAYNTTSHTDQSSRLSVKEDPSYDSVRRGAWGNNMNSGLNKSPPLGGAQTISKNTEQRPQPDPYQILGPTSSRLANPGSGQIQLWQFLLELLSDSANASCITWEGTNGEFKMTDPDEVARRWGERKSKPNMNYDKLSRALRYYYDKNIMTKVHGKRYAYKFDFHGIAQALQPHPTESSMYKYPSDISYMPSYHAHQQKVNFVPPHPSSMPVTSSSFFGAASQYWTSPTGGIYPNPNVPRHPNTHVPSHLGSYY
Method in brief: (§1)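 GST fusions of human transcription factors were expressed in yeast and captured with glutathione beads. Once given DNA barcodes and pooled alongside a tag-only sample, they were incubated for 30 min at room temperature with 200 nmole of a random double-stranded 16-mer DNA library in Tris/NaCl/DTT/glycerol buffer, then washed, crosslinked (0.1% formaldehyde), proximity-ligated, PCR-amplified and sequenced on an Illumina NextSeq500. The binding signal of each hexamer is its read frequency for a factor divided by its frequency for the tag-only sample.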

[2] = target: T2, ELK1 (Homo sapiens, UniProt P19419 1-428)
T2 sequence: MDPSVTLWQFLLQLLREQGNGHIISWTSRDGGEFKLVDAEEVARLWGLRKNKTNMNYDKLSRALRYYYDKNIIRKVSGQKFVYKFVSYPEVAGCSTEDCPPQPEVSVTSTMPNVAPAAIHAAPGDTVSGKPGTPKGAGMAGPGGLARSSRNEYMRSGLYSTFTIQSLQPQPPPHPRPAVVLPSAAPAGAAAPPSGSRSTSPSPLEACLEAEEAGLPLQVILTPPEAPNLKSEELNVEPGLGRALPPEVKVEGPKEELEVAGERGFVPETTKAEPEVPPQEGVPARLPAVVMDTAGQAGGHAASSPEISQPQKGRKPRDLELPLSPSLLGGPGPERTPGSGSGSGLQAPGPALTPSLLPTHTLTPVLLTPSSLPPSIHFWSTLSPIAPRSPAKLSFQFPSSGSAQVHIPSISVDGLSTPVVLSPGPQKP
Method in brief: as §1

[3] = target: T3, GABPA (Homo sapiens, UniProt Q06546 1-454)
T3 sequence: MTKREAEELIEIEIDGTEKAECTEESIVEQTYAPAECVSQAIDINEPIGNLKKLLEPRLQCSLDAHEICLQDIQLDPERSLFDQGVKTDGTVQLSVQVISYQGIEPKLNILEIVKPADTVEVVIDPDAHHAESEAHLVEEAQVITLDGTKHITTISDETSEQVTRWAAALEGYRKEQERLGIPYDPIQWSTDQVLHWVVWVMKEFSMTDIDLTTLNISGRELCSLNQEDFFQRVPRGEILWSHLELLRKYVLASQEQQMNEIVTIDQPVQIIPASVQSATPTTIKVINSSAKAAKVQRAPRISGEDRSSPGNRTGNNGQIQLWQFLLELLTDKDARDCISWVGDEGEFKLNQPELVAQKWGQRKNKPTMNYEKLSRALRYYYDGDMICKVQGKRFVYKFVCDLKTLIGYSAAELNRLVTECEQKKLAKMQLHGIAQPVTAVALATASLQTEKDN
Method in brief: as §1

[4] = target: T4, ERG (Homo sapiens, UniProt P11308 1-479)
T4 sequence: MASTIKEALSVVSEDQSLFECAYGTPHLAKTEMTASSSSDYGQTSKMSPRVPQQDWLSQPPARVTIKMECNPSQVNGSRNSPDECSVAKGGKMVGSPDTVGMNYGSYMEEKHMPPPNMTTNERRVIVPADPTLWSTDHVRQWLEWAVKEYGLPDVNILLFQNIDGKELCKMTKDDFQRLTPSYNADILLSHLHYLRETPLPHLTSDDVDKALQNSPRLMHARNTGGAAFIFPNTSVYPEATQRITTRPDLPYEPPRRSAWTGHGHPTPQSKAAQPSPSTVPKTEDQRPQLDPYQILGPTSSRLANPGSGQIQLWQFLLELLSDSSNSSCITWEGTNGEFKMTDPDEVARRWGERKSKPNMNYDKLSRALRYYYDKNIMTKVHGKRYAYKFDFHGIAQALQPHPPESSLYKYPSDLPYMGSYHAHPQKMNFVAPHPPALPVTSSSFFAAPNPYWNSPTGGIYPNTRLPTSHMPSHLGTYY
Method in brief: as §1

[5] = target: ELF1 (Homo sapiens, UniProt P32519 1-619)
Sequence of ELF1 (P32519 whole entry): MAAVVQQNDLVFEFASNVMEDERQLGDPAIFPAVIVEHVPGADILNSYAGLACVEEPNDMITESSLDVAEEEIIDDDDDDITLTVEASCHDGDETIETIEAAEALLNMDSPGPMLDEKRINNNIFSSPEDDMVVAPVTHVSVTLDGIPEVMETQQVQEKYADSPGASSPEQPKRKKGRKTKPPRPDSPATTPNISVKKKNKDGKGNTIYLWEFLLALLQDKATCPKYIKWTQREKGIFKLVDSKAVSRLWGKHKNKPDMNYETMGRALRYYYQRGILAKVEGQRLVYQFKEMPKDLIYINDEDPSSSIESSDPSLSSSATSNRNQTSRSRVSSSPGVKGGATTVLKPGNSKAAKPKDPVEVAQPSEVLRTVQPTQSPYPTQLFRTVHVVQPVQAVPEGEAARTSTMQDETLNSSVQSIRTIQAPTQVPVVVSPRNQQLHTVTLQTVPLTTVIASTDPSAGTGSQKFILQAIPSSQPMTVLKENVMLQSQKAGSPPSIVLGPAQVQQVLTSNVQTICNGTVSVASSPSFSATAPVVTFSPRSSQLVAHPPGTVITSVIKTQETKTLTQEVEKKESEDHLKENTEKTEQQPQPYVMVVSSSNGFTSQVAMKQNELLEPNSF
Method in brief: as §1

[6] = target: T5, EHF (Homo sapiens, UniProt Q9NZC4 1-300)
T5 sequence: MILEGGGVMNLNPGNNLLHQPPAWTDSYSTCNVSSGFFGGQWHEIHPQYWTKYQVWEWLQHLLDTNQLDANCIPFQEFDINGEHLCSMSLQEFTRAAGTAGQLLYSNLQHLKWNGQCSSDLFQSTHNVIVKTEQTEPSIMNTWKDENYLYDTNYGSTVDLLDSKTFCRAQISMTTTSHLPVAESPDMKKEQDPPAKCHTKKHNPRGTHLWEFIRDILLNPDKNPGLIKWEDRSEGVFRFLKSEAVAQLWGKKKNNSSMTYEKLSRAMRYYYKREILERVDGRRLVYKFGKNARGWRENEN
Method in brief: as §1

[7] = target: SPI1 (Homo sapiens, UniProt P17947 1-270)
Method in brief: as §1

[8] = target: SPIB (Homo sapiens, UniProt Q01892 1-262)
Sequence of SPIB (Q01892 whole entry): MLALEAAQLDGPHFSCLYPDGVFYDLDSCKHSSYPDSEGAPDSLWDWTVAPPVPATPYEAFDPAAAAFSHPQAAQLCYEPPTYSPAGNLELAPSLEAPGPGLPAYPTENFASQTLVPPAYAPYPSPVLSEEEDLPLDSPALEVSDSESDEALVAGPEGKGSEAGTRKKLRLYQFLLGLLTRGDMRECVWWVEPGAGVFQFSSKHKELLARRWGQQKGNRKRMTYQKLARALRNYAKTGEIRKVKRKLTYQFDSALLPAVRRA
Method in brief: as §1

[9] = target: T6, ELK3 (Homo sapiens, UniProt P41970 1-407)
T6 sequence: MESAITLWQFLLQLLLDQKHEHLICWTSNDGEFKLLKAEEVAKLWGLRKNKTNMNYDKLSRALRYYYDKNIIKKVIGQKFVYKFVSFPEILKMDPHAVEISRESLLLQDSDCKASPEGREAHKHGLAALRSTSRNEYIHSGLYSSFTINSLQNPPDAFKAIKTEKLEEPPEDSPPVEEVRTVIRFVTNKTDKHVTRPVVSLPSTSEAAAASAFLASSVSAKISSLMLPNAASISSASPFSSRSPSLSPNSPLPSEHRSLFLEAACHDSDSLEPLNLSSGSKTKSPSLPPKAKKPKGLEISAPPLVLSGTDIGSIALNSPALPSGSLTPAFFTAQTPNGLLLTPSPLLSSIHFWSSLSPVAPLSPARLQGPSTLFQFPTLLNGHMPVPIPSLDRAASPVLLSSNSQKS
Method in brief: as §1

Sequence	binding signal [1]	binding signal [2]	binding signal [3]	binding signal [4]	binding signal [5]	binding signal [6]	binding signal [7]	binding signal [8]	binding signal [9]
GAACCT	1.09 fold enrichment (6-mer frequency, TF over GST control)	1.27 fold enrichment (6-mer frequency, TF over GST control)	1.06 fold enrichment (6-mer frequency, TF over GST control)	1.09 fold enrichment (6-mer frequency, TF over GST control)	1.13 fold enrichment (6-mer frequency, TF over GST control)	1.15 fold enrichment (6-mer frequency, TF over GST control)	1.11 fold enrichment (6-mer frequency, TF over GST control)	1.14 fold enrichment (6-mer frequency, TF over GST control)	1.18 fold enrichment (6-mer frequency, TF over GST control)
CCTTGC	1.31 fold enrichment (6-mer frequency, TF over GST control)	1.28 fold enrichment (6-mer frequency, TF over GST control)	1.33 fold enrichment (6-mer frequency, TF over GST control)	1.2 fold enrichment (6-mer frequency, TF over GST control)	1.45 fold enrichment (6-mer frequency, TF over GST control)	1.28 fold enrichment (6-mer frequency, TF over GST control)	1.27 fold enrichment (6-mer frequency, TF over GST control)	1.24 fold enrichment (6-mer frequency, TF over GST control)	1.16 fold enrichment (6-mer frequency, TF over GST control)
TCGCTT	1.22 fold enrichment (6-mer frequency, TF over GST control)	1.3 fold enrichment (6-mer frequency, TF over GST control)	1.23 fold enrichment (6-mer frequency, TF over GST control)	1.18 fold enrichment (6-mer frequency, TF over GST control)	1.19 fold enrichment (6-mer frequency, TF over GST control)	1.2 fold enrichment (6-mer frequency, TF over GST control)	1.08 fold enrichment (6-mer frequency, TF over GST control)	1.38 fold enrichment (6-mer frequency, TF over GST control)	1.18 fold enrichment (6-mer frequency, TF over GST control)
TTATTG	1.24 fold enrichment (6-mer frequency, TF over GST control)	1.27 fold enrichment (6-mer frequency, TF over GST control)	1.28 fold enrichment (6-mer frequency, TF over GST control)	1.24 fold enrichment (6-mer frequency, TF over GST control)	1.3 fold enrichment (6-mer frequency, TF over GST control)	1.29 fold enrichment (6-mer frequency, TF over GST control)	1.18 fold enrichment (6-mer frequency, TF over GST control)	1.31 fold enrichment (6-mer frequency, TF over GST control)	1.38 fold enrichment (6-mer frequency, TF over GST control)
AAAGAC	1.06 fold enrichment (6-mer frequency, TF over GST control)	1.07 fold enrichment (6-mer frequency, TF over GST control)	1.02 fold enrichment (6-mer frequency, TF over GST control)	1.07 fold enrichment (6-mer frequency, TF over GST control)	1 fold enrichment (6-mer frequency, TF over GST control)	1.05 fold enrichment (6-mer frequency, TF over GST control)	1.1 fold enrichment (6-mer frequency, TF over GST control)	1.08 fold enrichment (6-mer frequency, TF over GST control)	1.02 fold enrichment (6-mer frequency, TF over GST control)
TTACTA	1.34 fold enrichment (6-mer frequency, TF over GST control)	1.31 fold enrichment (6-mer frequency, TF over GST control)	1.36 fold enrichment (6-mer frequency, TF over GST control)	1.33 fold enrichment (6-mer frequency, TF over GST control)	1.28 fold enrichment (6-mer frequency, TF over GST control)	1.23 fold enrichment (6-mer frequency, TF over GST control)	1.27 fold enrichment (6-mer frequency, TF over GST control)	1.36 fold enrichment (6-mer frequency, TF over GST control)	1.31 fold enrichment (6-mer frequency, TF over GST control)
TAAGTT	1.23 fold enrichment (6-mer frequency, TF over GST control)	1.39 fold enrichment (6-mer frequency, TF over GST control)	1.33 fold enrichment (6-mer frequency, TF over GST control)	1.25 fold enrichment (6-mer frequency, TF over GST control)	1.3 fold enrichment (6-mer frequency, TF over GST control)	1.38 fold enrichment (6-mer frequency, TF over GST control)	1.31 fold enrichment (6-mer frequency, TF over GST control)	1.35 fold enrichment (6-mer frequency, TF over GST control)	1.27 fold enrichment (6-mer frequency, TF over GST control)
TTTATA	1.32 fold enrichment (6-mer frequency, TF over GST control)	1.27 fold enrichment (6-mer frequency, TF over GST control)	1.36 fold enrichment (6-mer frequency, TF over GST control)	1.29 fold enrichment (6-mer frequency, TF over GST control)	1.23 fold enrichment (6-mer frequency, TF over GST control)	1.4 fold enrichment (6-mer frequency, TF over GST control)	1.34 fold enrichment (6-mer frequency, TF over GST control)	1.33 fold enrichment (6-mer frequency, TF over GST control)	1.28 fold enrichment (6-mer frequency, TF over GST control)
AATGTC	1.16 fold enrichment (6-mer frequency, TF over GST control)	1.21 fold enrichment (6-mer frequency, TF over GST control)	1.23 fold enrichment (6-mer frequency, TF over GST control)	1.27 fold enrichment (6-mer frequency, TF over GST control)	1.22 fold enrichment (6-mer frequency, TF over GST control)	1.29 fold enrichment (6-mer frequency, TF over GST control)	1.23 fold enrichment (6-mer frequency, TF over GST control)	1.25 fold enrichment (6-mer frequency, TF over GST control)	1.23 fold enrichment (6-mer frequency, TF over GST control)
CTGCTG	1.15 fold enrichment (6-mer frequency, TF over GST control)	1.26 fold enrichment (6-mer frequency, TF over GST control)	1.27 fold enrichment (6-mer frequency, TF over GST control)	1.11 fold enrichment (6-mer frequency, TF over GST control)	1.4 fold enrichment (6-mer frequency, TF over GST control)	1.39 fold enrichment (6-mer frequency, TF over GST control)	1.24 fold enrichment (6-mer frequency, TF over GST control)	1.04 fold enrichment (6-mer frequency, TF over GST control)	1.3 fold enrichment (6-mer frequency, TF over GST control)
TCTAAG	1.22 fold enrichment (6-mer frequency, TF over GST control)	1.19 fold enrichment (6-mer frequency, TF over GST control)	1.3 fold enrichment (6-mer frequency, TF over GST control)	1.2 fold enrichment (6-mer frequency, TF over GST control)	1.29 fold enrichment (6-mer frequency, TF over GST control)	1.28 fold enrichment (6-mer frequency, TF over GST control)	1.17 fold enrichment (6-mer frequency, TF over GST control)	1.28 fold enrichment (6-mer frequency, TF over GST control)	1.22 fold enrichment (6-mer frequency, TF over GST control)
TTGTTC	1.5 fold enrichment (6-mer frequency, TF over GST control)	1.41 fold enrichment (6-mer frequency, TF over GST control)	1.53 fold enrichment (6-mer frequency, TF over GST control)	1.34 fold enrichment (6-mer frequency, TF over GST control)	1.44 fold enrichment (6-mer frequency, TF over GST control)	1.64 fold enrichment (6-mer frequency, TF over GST control)	1.51 fold enrichment (6-mer frequency, TF over GST control)	1.57 fold enrichment (6-mer frequency, TF over GST control)	1.39 fold enrichment (6-mer frequency, TF over GST control)
CGTTAA	1.12 fold enrichment (6-mer frequency, TF over GST control)	1.17 fold enrichment (6-mer frequency, TF over GST control)	1.11 fold enrichment (6-mer frequency, TF over GST control)	1.17 fold enrichment (6-mer frequency, TF over GST control)	1.14 fold enrichment (6-mer frequency, TF over GST control)	1.1 fold enrichment (6-mer frequency, TF over GST control)	1.1 fold enrichment (6-mer frequency, TF over GST control)	1.13 fold enrichment (6-mer frequency, TF over GST control)	1.21 fold enrichment (6-mer frequency, TF over GST control)
